About 1,600 (39%) of roughly 4,100 compounds were called active. Inconclusive results (about 25%) are left out. Some of the results follow. Values without a mark were called inactive. Calls come from the whole dose curve; as a rule, active = well fitted inhibition curve with a large enough effect; inconclusive = small, poorly fitted or top-dose-only effect; inactive = no such curve, though single readings can be large or run the other way.
% is set by controls: 0 for no effect and ±100 for the full control effect; potency is the fitted concentration of half-maximal effect.

The test can be described thus: qHTS Validation assay for Inhibitors of Plasmodium falciparum Dd2 growth in vitro. Note: nearly all actives have a fitted effect of over 70% in size. To be noted: P. falciparum Dd2 in RBCs, SYBR Green growth, 72 h; series mostly up to 28.7 µM; activity change, negative = inhibition: at the top concentration. In outline:
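P. falciparum Dd2-infected red blood cells (2.5% hematocrit, 0.3% parasitemia) grown 72 h at 37 °C under 5% O2 with compounds in a titration, 29 uM to 0.5 nM final. Growth read as SYBR Green-1 fluorescence after ~16 h lysis; artesunate 300 nM as positive control.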
Background: Quantitative high-throughput screening tests each substance at several concentrations.
`Cc1nc2cc(F)ccc2n1C1CCN(C(=O)c2c(F)cccc2F)CC1`: the Potency was 5.96 µM (active).
Take `Cc1cc(=O)n(CC(=O)NCc2ccccc2Br)c(N(C)Cc2ccccc2)n1`: the “activity change, negative = inhibition” value was -29.8%.
As for `Cc1ccc(C(=O)N/N=C/c2ccc([N+](=O)[O-])s2)cc1`, the Potency was 5.96 µM (active).
For `CCN1CCN(Cc2ccc(NC(=O)c3cc(NC(=O)c4cc(-c5ccc(OC)cc5)n[nH]4)cc(OC)c3)cc2C(F)(F)F)CC1`, the Potency is 0.168 µM (active).
With `COc1ccc(N(CC(=O)NCc2ccncc2)S(=O)(=O)c2ccc(C)c([N+](=O)[O-])c2)cc1`, the “activity change, negative = inhibition” value was 24.8%.
Same read-out and setting: next, `CCOC(=O)N1CCN(C(=O)c2ccccc2-c2ccccc2)CC1`: 10.2%.
For `Cc1ccc(C2=CC(c3ccc(Cl)cc3)n3nc(-c4ccc(C)cc4)nc3N2)cc1` (stereo unspecified), the Potency was 1.68 µM (active).
On to `CCOc1ccc(CNC(=O)CN2N=C(c3ccccc3)CCC2=O)cc1OC`, for which the “activity change, negative = inhibition” value is -2.34%.
Same read-out and setting: next, `CCc1noc(-c2cccn3c(CNC(=O)c4cccc(N(C)C)c4)nnc23)n1`: 4.51%.
Take `Cn1c(=O)oc2cc(S(=O)(=O)CCC(=O)N3CCN(c4ccccc4F)CC3)ccc21`: the “activity change, negative = inhibition” value is 37.6%.
Consider `O=C(CCc1cc(Cl)no1)N1CCc2nc3cc(-c4ccccc4)[nH]n3c(=O)c2C1`, for which the “activity change, negative = inhibition” value was -14.8%.
For the compound `COC(=O)c1ccc(CN2C(=O)[C@@H]3C[C@@H](O)CN3C3(CN(Cc4ccc(F)cc4)C3)C2=O)cc1`, the “activity change, negative = inhibition” value is 12.4%.
As for `COc1ccc(-c2noc([C@@H]3C[C@H](NS(=O)(=O)c4ccc(OC)cc4)CN3C)n2)cc1`, the “activity change, negative = inhibition” value is -24.1%.
Turning to `Cc1noc(C)c1-c1cc2cc(CN(C)C)oc2c(NCCc2ccccc2)n1`, the Potency is 13.7 µM (active).
For `CCN1CCC(Nc2ccnc3cc(Cl)ccc23)CC1`, the Potency is 0.188 µM (active).
The same measure, in the same setting: next, `Nc1nonc1-n1nnc(C(=O)N/N=C/c2ccc(Br)cc2)c1-c1ccc2c(c1)OCO2`: 0.422 µM (active).
For `CCOC(=O)C1=C(C)NC(=O)CC1c1cc(OC)c(OC)cc1Br` (stereo unspecified), the Potency was 5.31 µM (active).
For `CCOc1ccccc1NC(C)C(=O)Nc1cc(C(F)(F)F)ccc1N1CCOCC1` (stereo unspecified), the Potency was 2.66 µM (active).
As for `CSc1cccc(NC(=O)Cn2c(-c3ccc(F)cc3)nc(C)c(CCO)c2=O)c1`, the Potency is 13.3 µM (active).
Turning to `O=C(Nc1ccc(C(F)(F)F)cc1)N1CCN(c2ccnc3cc(Cl)ccc23)CC1`, the Potency was 5.31 µM (active).
Take `c1cnc(N2CCOCC2)c(OC2CCNC2)n1` (stereo unspecified): the Potency is 7.5 µM (active).
With `COc1ccc(-c2csc3ncnc(Cl)c23)cc1`, the Potency was 4.22 µM (active).
As to `O=C(Cc1ccccc1)NCC1CN(Cc2cccc(Cl)c2)CC12CN(c1ccccc1)C2` (stereo unspecified), the “activity change, negative = inhibition” value was 5.28%.
As for `CCNc1nc2c(c(=O)n(C)c(=O)n2C)n1Cc1ccc(F)cc1`, the “activity change, negative = inhibition” value was -8.15%.
As for `COc1ccc(-c2nnc(C[C@@H]3C[C@@H](C(C)C)[C@H](CN4CCC(O)CC4)C=C3C)o2)cc1`, the Potency is 9.44 µM (active).
`COc1cncc(Nc2cnc3ccc(-c4ccc(OC)c(OC)c4)nn23)c1`: the Potency was 1.22 µM (active).
For the compound `CCOc1ccccc1NC(=O)C1CCN(S(=O)(=O)c2c(C)noc2/C=C/c2ccco2)CC1`, the Potency is 15 µM (active).
On to `COC(=O)c1ccc(Nc2nnc(-c3ccc(C)c(S(=O)(=O)N4CCN(C)CC4)c3)c3ccccc23)cc1`, for which the Potency is 8.41 µM (active).
Consider `Cc1cccc(OCCc2noc(C3CCN(C(=O)c4n[nH]c(=O)c5ccccc45)C3)n2)c1` (stereo unspecified), for which the “activity change, negative = inhibition” value was -9.66%.
For `Cc1[nH]n(-c2ccccc2)c(=O)c1/C=N/Nc1nncc(-c2ccccc2)n1`, the Potency was 4.22 µM (active).
For the compound `Cc1nc2c(c(N3CCCC(COc4cccc(F)c4)C3)n1)CCNCC2` (stereo unspecified), the Potency is 8.41 µM (active).
In the case of `c1ccc(-c2noc(-c3ccn4c(CN5CCN(c6ccccn6)CC5)nnc4c3)n2)cc1`, the “activity change, negative = inhibition” value was -6.11%.
As for `Cc1cccc(-c2cc(C3CCN(C(=O)Nc4ccccc4Cl)CC3)[nH]n2)c1`, the “activity change, negative = inhibition” value was -13.2%.
In the case of `Cc1nn(-c2ccccc2)c(C)c1/C=N/Nc1nc2ccccc2[nH]1`, the Potency is 1.5 µM (active).
With `COc1cc(NC(=O)c2cc3c(Cl)nc4ccccc4c3s2)cc(OC)c1OC`, the Potency was 4.73 µM (active).
For the compound `CCC(=O)N1CCCCCCN(C)C(=O)[C@@H]2CCC[C@@H]21`, the “activity change, negative = inhibition” value is 9.66%.
In the case of `Oc1ccc(Br)cc1-c1cc(-c2ccc(Cl)cc2)n[nH]1`, the Potency was 2.66 µM (active).
In the case of `CCOC(=O)c1cccc(NC(=O)CSc2cc(=O)n(C)c3ccccc23)c1`, the “activity change, negative = inhibition” value was 9.12%.
As to `NS(=O)(=O)c1ccc(CCNC(=O)c2ccc3nc(CCc4ccccc4)oc3c2)cc1`, the “activity change, negative = inhibition” value was 7.99%.
Regarding `Cc1nn2c(c1-c1ccccc1Oc1ccccc1)N(Cc1ccccc1O)CCC2`, the Potency is 4.85 µM (active).
Consider `CCc1ccc(S(=O)(=O)N2CCC(n3cnnc3CC)CC2)cc1`, for which the “activity change, negative = inhibition” value is -9.08%.
`COc1ccc(CN2CCCC3(CNc4ccccc4[S+](=O)([O-])N3)C2)cc1` (stereo unspecified): the “activity change, negative = inhibition” value is -16.7%.
For the compound `COc1ccc(-n2nc3n(c2=O)CCN(C(=O)c2ccc(Cl)cc2)C3)cc1`, the “activity change, negative = inhibition” value was -20.5%.
`O=c1c([N+](=O)[O-])cccn1Cc1ccc(F)cc1Cl`: the Potency is 4.73 µM (active).
In the case of `O=C(CC1CCN(C(=O)c2cccs2)C1)NCc1ccccc1` (stereo unspecified), the “activity change, negative = inhibition” value is 9.3%.
`CN1CCOc2c(C(=O)NCCc3cnc[nH]3)cc(-c3ccc(N4CCOCC4)cc3)cc21`: the “activity change, negative = inhibition” value is -1.23%.

Source of the values: PubChem BioAssay AID1347416 (National Center for Advancing Translational Sciences (NCATS), 2020).
